From ChEMBL document CHEMBL4513216, “Probing the Open Global Health Chemical Diversity Library for Multistage-Active Starting Points for Next-Generation Antimalarials” (ACS Infect Dis, 2020)
In all, about 69,000 compounds went through this assay and about 8,600 (12%) showed an effect of 50% or more. Only a selection was taken, and strong results are over-represented in it overall.

These compounds were tested on Plasmodium berghei (assay: Screen against P. berghei liver stage (PbLuc), transformed with Luciferase, at 10uM). Settings: tested at 10 uM.
Format: functional, HepG2

SMILES | INHIBITION
O=C(c1ncncc1Cl)N1CCN(c2ccc(Cl)cc2)CC1 | 44%
CCc1cc(-c2ccnc3c2ccn3C)nc(N2CCOCC2)n1 | 51.5%
CC(C)C(=O)N1CC[C@H]2N(C)CC[C@@]2(C(=O)N2CCOCC2)CC1 | 14.9%
CCCc1ncc(C(=O)N2CCOc3ncccc32)s1 | 63.8%
Cc1cccc(C2(O)CCN(C(=O)c3ccc(N(C)C)cc3)CC2)c1C | 33.1%
CN(C)CCCN(C)C1CCN(c2cccc(-c3cscn3)c2)CC1 | 52.2%
O=C(O)[C@]12CCCN(CC3CCOC3)C[C@H]1CN(c1ncccn1)C2 (stereo partly drawn) | 53.9%
CC(Cn1cccn1)NC(=O)NCc1ccc(C(N)=O)cc1 (stereo not drawn) | -98.8%
O=c1[nH]c2cc3c(cc2cc1CN1CCCC1c1ccccn1)CCC3 (stereo not drawn) | 56.5%
CS(=O)(=O)c1cn[nH]c1C1CCCCN1C(=O)c1cnccn1 (stereo not drawn) | -21.4%
O=C(NCC1CCC1)c1cccc(CN2CCS(=O)(=O)CC2)c1 | 33.4%
CN1CCN(CC2CC2)C(=O)c2cnc(N3CCCCC3)nc21 | 7.64%
Cc1nn(C)c(C)c1C1CCCN1Cc1nc(N)c2ccccc2n1 (stereo not drawn) | 23.4%
COc1ccccc1Cc1cncc(N2CC(C(=O)O)C2)n1 | 10%
Cc1nc[nH]c1CN1C[C@H]2CC[C@@H](C1)N(C(=O)CCNS(C)(=O)=O)C2 | 26.8%
CC(=O)N1CC2(CCN(c3ccc4ccccc4n3)CC2)CC1C(=O)O (stereo not drawn) | 44%
Oc1cccc(CN2C[C@@H]3CC[C@H]2CN(Cc2ccc(F)cc2)C3)c1 | 39.5%
CCCN1CCCN(C(=O)c2ccc(Oc3cccnc3)cc2)CC1 | 61%
CC(C)N1CCC[C@H]1C(=O)NCC1CCN(c2cnn(C)c(=O)c2)CC1 | 15.1%
O=C(NCCCO)c1cc(-c2cc[nH]n2)n2ccccc12 | 15.4%
NCCn1nc(C2CCN(C(=O)Cc3ccccc3)C2)c2nccnc21 (stereo not drawn) | 30.4%
Cc1cnc(CN(C)C2CCN(Cc3cnc(C)s3)C2)o1 (stereo not drawn) | 23.1%

SMILES | INHIBITION
CO[C@H]1CC[C@H]2[C@H]1OCCN2C(=O)CCOc1ccccc1 | 14%
Cc1ccoc1C1=NNC(=CN2CCn3c(nnc3C(C)C)C2)O1 | 15.3%
CC(C(=O)NCc1ccc(N2CCCCC2)nc1)S(C)(=O)=O (stereo not drawn) | 9.54%
Cc1ncncc1C(=O)N1CCC(O)(CN(C)Cc2ccc(F)cc2)C1 (stereo not drawn) | 6.32%
Cc1cc(C(=O)N2C[C@@H]3CC[C@H]2CN(C(=O)c2ccncc2)C3)cs1 | 38%
N#Cc1cccnc1N1CCN(C(=O)c2cccs2)CC1 | 9.16%
O=C(c1cnccn1)N1C[C@@H]2CN(Cc3cccnc3)CCO[C@@H]2C1 | 22.5%
COc1ccc(C2CCCN2c2ccc(C#N)cn2)c(OC)c1 (stereo not drawn) | 37.7%
c1ccc(C2=NOC3(CCN(Cc4c[nH]c5ccccc45)CC3)C2)cc1 | 63.1%
O=C1CC2(CCCNC2)C(=O)N1Cc1cccc(F)c1 (stereo not drawn) | 0.112%
O=C(NC1CCN(c2cccc(OC(F)(F)F)c2)C1=O)C1CCC1 (stereo not drawn) | 34.6%
CCCc1nc(CN2CCOC(CNc3cccnn3)C2)cs1 (stereo not drawn) | 58.9%
O=C1CN(c2ccc(CNC(=O)NCCO)cc2)CCN1 | 52.5%
CCOc1ncccc1NC(=O)N1CCN(c2cccc(C)c2C)CC1 | 90.4%
O=C(NC[C@]12COC[C@H]1CN(Cc1ccncc1)C2)c1ccco1 | 18.2%
COc1ccsc1C(=O)NC1CCN(c2cccc(F)c2)CC1 | 84.1%
COc1cccc(C2CCN(c3ccc4cc[nH]c4n3)C2)c1OC (stereo not drawn) | 89.9%
O=C(N1CCOCC1)N1CCC(Nc2ccncn2)CC1 | 29.4%
CN(Cc1ccccn1)C(CO)c1cccc(Br)c1 (stereo not drawn) | 88%
CC(C)(C)c1nccc(N2CCCCC2CCNS(C)(=O)=O)n1 (stereo not drawn) | -1.79%
CC(C)c1cc(C2CCCN2C(=O)CN2C(=O)CCNC2=O)no1 (stereo not drawn) | 5.91%
COCCCNc1nc(CNC(=O)C2CCC2)cc(-c2ccco2)n1 | -3.34%

SMILES | INHIBITION
CC(=O)NC(CC(=O)Nc1ccc(C)cn1)c1ccccc1 (stereo not drawn) | 27.6%
CC(C)c1ccc(CNC(c2ccc(F)cn2)C(C)C)cc1 (stereo not drawn) | 48.9%
O=S(=O)(Cc1ccc(F)cc1)NCc1ccco1 | 52.1%
CNS(=O)(=O)CC(=O)N1CCCc2cc(C(C)C)ccc21 | 39.7%
c1ccc(-c2noc(CN3CCc4cncnc4C3)n2)nc1 | 72.9%
CCCn1cc(NC(=O)c2ccc(NC(=O)NC3CC3)cc2)ccc1=O | -13.4%
c1cnnc(N2CCCC2CNCc2csc(-c3ccco3)n2)c1 (stereo not drawn) | 31.95%
CCNc1nc2cn(-c3ccc(Cl)cc3)c(=O)c-2c[nH]1 | -64.5%
Cc1ccc2nc(CN3CCN(C4CCCCC4)C(=O)C3)cc(O)c2c1 | -46.2%
O=c1oc(-c2cccs2)nn1CC(O)c1ccc2c(c1)CCC2 (stereo not drawn) | 59.4%
O=C(c1ccoc1)N1CC[C@@H]2[C@H]1CCC(=O)N2c1ccccc1 | 43.2%
Cc1nc(C(C)C)sc1C(=O)N1CCC(N2CCSCC2)CC1 | 1.86%
O=C(NCCO)C1(Cc2ccccc2-c2cccnc2)CCOCC1 | -43%
O=C1CC[C@H]2[C@H](CCN2c2ncc(F)cn2)N1c1cccnc1 | 0.542%
O=C(c1ncn2c(C3CCN(CC4CC4)CC3)ccnc12)N1CCCC1 | 12.7%
O=C([C@H]1CN(Cc2nccs2)C[C@H]2OCC[C@@H]12)N1CCCCO1 | 22.2%
c1ccc(CN2CCCn3nnc(CNc4ncccn4)c3C2)nc1 | -18.4%
CC(C)(O)C1CCN(C(=O)Nc2nc(-c3ccccc3)ns2)CC1 | 58.9%
O=C(CCN1CCCO1)N1CCCC(CO)(CCCc2ccccc2)C1 (stereo not drawn) | -4.56%
COCC(=O)NC1CC2(CCN(CC3CC3)CC2)Oc2ccccc21 (stereo not drawn) | -2.35%
O=C(CNc1cc(F)ccc1OCC1CCCO1)N1CCOCC1 (stereo not drawn) | 19.5%
O=C(NCc1cc(C2CC2)n(C2CCCC2)n1)C1CC1 | 44.4%

SMILES | INHIBITION
Cc1ccc(C(CNC(=O)c2c(C)noc2C(C)C)N(C)C)cc1 (stereo not drawn) | 7.12%
CCOc1cc(C)nc(N2CCN(C(=O)c3cc(C)on3)CC2)n1 | 19.4%
COCCN(Cc1cccnc1)c1nc(C)nc2oc(C)nc12 | 44.3%
Cn1cccc1C(=O)N1CCC(O)(CN2CCc3ccccc3C2)C1 (stereo not drawn) | 20.4%
CCn1nc(C)c2nc(C)nc(NCCc3ccccc3)c21 | 46.4%
O=C(Nc1cccnc1)C1CCN(c2cc(-n3ccnc3)ncn2)CC1 | 31.3%
NC1CCC(n2cc(C(=O)NC3CCc4ccccc4C3)nn2)CC1 (stereo not drawn) | 25.5%
CCC1(CO)CCCN(C(=O)c2ccc(N3CCN(C)CC3)cc2)C1 (stereo not drawn) | 53.5%
Cc1ccc(CN2CCc3c(C(=O)N(C)C)nn(C)c3C2)s1 | 8.47%
Cc1cnc2c(S(=O)(=O)N(C)C3CCS(=O)(=O)C3)cccc2c1 (stereo not drawn) | 22.3%
COCCN1CC[C@@H]2O[C@H](COCc3csc(C)n3)CC[C@@H]21 | 3.11%
O=C(c1cccs1)N1CCc2c(nc(N3CCCC3)[nH]c2=O)C1 | 34%
Cc1noc(NC(=O)c2ccc(Br)s2)n1 | 85.9%
O=C(c1ccnnc1)N1CCN2C[C@H](Oc3cccc(F)c3)C[C@H]2C1 | 26.1%
Nc1cc2c(nn1)CCN(C(=O)C1CCc3ccccc31)C2 (stereo not drawn) | 17.4%
CN(Cc1cnccn1)c1cncc(Br)c1 | 45.9%
Cc1c(CCC(=O)Nc2ccc(Br)cn2)cnn1C | 15.2%
Cn1cc(C2CCCN2C(=O)CCCc2cccs2)cn1 (stereo not drawn) | 9.14%
c1cnc(NC[C@@H]2CCC[C@@H]3CN(Cc4cc[nH]n4)C[C@@H]32)nc1 | 1.81%
O=C1COC2(CCN(Cc3ccoc3)CC2)CN1CCn1cccn1 | 0.804%
CC1CN(C)CCN1Cc1cccc(C(=O)NCc2ccco2)c1 (stereo not drawn) | -5.9%
Cn1nc(C2CCN(C(=O)CN3CCCCC3)CC2)c2cccnc21 | 23.2%

SMILES | INHIBITION
Cc1noc(C)c1CCC(=O)NCCc1cccs1 | -1.99%
CC(C)NC1CCc2[nH]c(=O)ccc2C1 (stereo not drawn) | 86.2%
Cc1nc(CO[C@@H]2CN(Cc3ccc(F)cc3)[C@@H]3COC[C@@H]32)cs1 | 23.6%
COc1ncccc1NC(=O)N1CCC(CNC(C)=O)CC1 | 7.9%
CCN(CC)c1ncc2c(c1C(=O)O)CCN(C1CCOC1)C2 (stereo not drawn) | 15.7%
Cc1cc(CNc2cc(-c3ccoc3C)nn2CCO)c(C)o1 | 43.7%
CSc1ccc(CNC2(c3ccc(F)cc3)CCOCC2)cc1 | 13.5%
O=c1cc(N2CCCCC2)cnn1CC(O)C(F)(F)F (stereo not drawn) | -29.1%
COc1ccc2c(c1)CC(C(=O)N(C)CCCc1cnn(C)c1)CO2 (stereo not drawn) | -1.91%
CN1CCCC1CCn1ccnc1-c1nc(-c2ccccc2)no1 (stereo not drawn) | 51.8%
COc1cc(C)ccc1OCc1nc(C(=O)N2CCCO2)co1 | 67.5%
CC(C)C(C)(C#N)NC(=O)CN1CCC(c2ccnn2CCO)CC1 (stereo not drawn) | -1.14%
CC(=O)N1CCCCC1c1nnc2n1CCNC2 (stereo not drawn) | 38.3%
COc1cccc2c1OCC(CNC(=O)CSc1ccccn1)C2 (stereo not drawn) | -52.3%
COCCNc1ncc(-c2cccc(F)c2)c(-c2nccn2C)n1 | 25.8%
Cc1noc(C)c1-c1ccc(C2CCCN2C(=O)c2cccnn2)nc1 (stereo not drawn) | 31.6%
CN(CC(=O)N1CCC(Oc2ccc(C(F)(F)F)cn2)CC1)S(C)(=O)=O | -20.5%
Cc1cc(NCCc2nc(C)c[nH]2)nc(-c2ccccc2O)n1 | 43.6%
CC(C)Oc1ncccc1CNC(=O)N1CCCC1c1ccsc1 (stereo not drawn) | 31.2%
CCC(Nc1ccc(Oc2ccc(C#N)cc2OC)cc1)C(N)=O (stereo not drawn) | 73.1%
